Assay results reported in PubChem BioAssay AID1508600 (Functional Genomics Laboratory (NCATS/FGL), 2020).
Hit rate of the full screen: of about 53,000 sequences, about 3,700 (7%) were called active.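 The calls were made as follows: active = gene knockdowns whose robust z-score for IL-1 alpha signal is at least 2 or at most -2, so actives lie on both sides; inactive = the rest.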 The entries come from a sample that favours actives as a whole.

Test: Components of the Cytosolic LPS Sensing Pathway: Gene Identification via Genome-wide siRNA Screen
Settings: RAW264.7 macrophages, IL-1a HTRF, actives lie on both sides, screened at 100 nM (by protocol), cells primed 5 h with Pam3CSK4 first
Description: Non-canonical inflammasome activation by cytosolic LPS is a critical component of the host response to Gram-negative bacterial infection, however we lack a comprehensive understanding of the cellular processes that control this pathway. Here we describe a genome-wide siRNA screen to identify genes regulating the mouse macrophage IL-1 alpha response to cytosolic LPS.
RAW264.7 cells were maintained in complete DMEM media, comprising DMEM with 4.5 g/L glucose, 10% FBS (Gemini Bio-Products, West Sacramento, CA), 2 mM Glutamine (Lonza) and 20 mM HEPES (Lonza), hereafter complete DMEM.
The RNAi screen was conducted in 384-well format using the Ambion Silencer Mouse Genome siRNA Library (#4391425), which consists of three unique, nonoverlapping, nonpooled siRNAs for each of 17,000 gene targets. siRNA reagents ([…]) were stamped into 384-well white flat-bottom microplates (Corning, 3570) using a Velocity11 VPrep liquid handling system (Agilent) integrated into a BioCel robotic platform (Agilent) in columns 1-22, leaving columns 23-24 empty for negative (Ambion, Negative control #1) and positive (mouse Casp4) controls, respectively. The median value of each plate's negative control column was used to normalize sample wells, and the positive control was used to assess transfection efficiency and assay performance.
Lipofectamine RNAiMAX Transfection Reagent ([…]; Invitrogen) was added in […] serum-free, antibiotic-free media to plate wells using a Thermo Scientific Matrix WellMate and Microplate Stacker. Plates were incubated for 45 min at room temperature to allow for the sufficient formation of siRNA-lipid complexes. Cells were seeded at a density of 1x10^4 cells per well in 20 microL media containing 20% (vol/vol) FBS without antibiotics. The final concentration of siRNA in each well was 100 nM. Cells were cultured for 48h at 37 degrees C in 5% CO2 before addition of […] of TLR ligand Pam3CSK4 for 5 hours. The medium was then removed, replaced with […] growth media and cell were transfected with […] of LipidA and TransIT-TKO (Mirus) for 24 hour. At the end of the LipidA treatment, […] of supernatant was transferred to a 384 Greiner Bio-one non-binding low volume plate and […] of IL-1a HTRF reagent (Cisbio, 62MIL1APEH) was added and incubated at room temperature overnight. The plates were read on an EnVision plate reader (PerkinElmer). Cell viability was measured by adding 20ul Cell Titer Glo to the original plate and running a luminescence read on the EnVision. The quantified IL-1a signal for each siRNA gene-targeted well was divided by the median of the negative control wells and multiplied by 100 to achieve a negative control normalized value for each well/siRNA. This normalized value was then used to generate a robust z-score by first taking the log of each value and then by subtracting the median and dividing by the […].

z-score, inactive:
GCAUUGAAGUCACCUCCACTT against Clcn2 0.161
GCUUCAGCUCUGAUUAACGTT against Alox8 -0.233
GGGAGAUGAUUAGUUCAUUTT against Mad1l1 0.654
GGCUUCAUUCGUAGGCCAUTT against Smcr8 1.64
GGAGAGGGUCUUAGUCAGATT against Wasf1 0.802
GGUUUUUCAGCUUUGGAACTT against Decr1 -0.822
GGAAGUAUCGAGAUUCAUGTT against Pitpnm3 0.0165
GCAACAAUUCUAACAGCUGTT against Lhfpl5 -0.138
CCUUGUUCCCGAAAUACCGTT against Krr1 -0.471
GCAUGUUUACCUCAAAGUGTT against Cd209e 0.843
GCAGAGAGAGCGUGAAUCCTT against AB124611 0.598
GGAAGACAAUGAUGAUGUUTT against Clns1a -1.82
CCGAUCACUCAUGGUUGACTT against Sra1 0.565
GCUUGCUAGAGUGAUCUCGTT against Adsl -0.331
GGUAGUGAUUACGAACCAATT against Hey1 0.605
GGAGAGAGACACAAGCUUGTT against Map7d1 1.07
GCAAUAAUCGUUCUCAAAATT against Prkab1 1.5
GGUGGUAGCUUUGUACUUUTT against Nxnl2 0.829
GGAGUCUGCUCUCAUUCUUTT against Slc30a1 -0.214
GGUAAAAAGGGUGUGUACUTT against Pdzk1 0.00178
GGUUUACUGGCCAAGAUGGTT against 4930579K19Rik -0.327
GGAGCGAUUUGCUGGUGUGTT against Rps16 1.19
GGAAAGUGACUGCAUGUUCTT against Pgp -1.3
CCCUCAGAUUCAAAAAGUGTT against Krt1 0.233
GCUGGAUUCUGGUAAAUGGTT against Eif5a -0.836
GGACUCAGAAGUGAACAUATT against Spata7 -0.916
GGUUUUUCUAAGAGAACGGTT against Rnft1 -0.558
GGCCGGAGCUUACGAUUUUTT against Camk2d 0.309
CCCUAUCGUGAUUUAUUGGTT against C130073F10Rik -1.33
GCAAGCUGAGCAUUGAUGATT against Csk 0.0106
GGGACUGUACCCAGUUUAATT against Ccl27a 1.62
CCACUUAAAAUUCAUUCCUTT against Arl6ip1 -0.21
GGAAAGCAAUGCAUUACAATT against Zbtb6 0.149
GGCAGUUAACACUUAAUGATT against Foxp2 0.609
GGAAAACUACUAAAAAGUCTT against Zfp938 -0.31
GGUACAAAGCCAUUGUACGTT against Grpr -0.381
CCUAUCAAACUGACUUCAUTT against Castor2 0.309
GGUGAUUCACAUACUUUAUTT against Vps54 0.612
GUGCUAUUCAUGCACAGCATT against Psca 0.0658
GCCCAAAGAUGACAUCGUATT against Gars 1.74
GGCCUCAACUAAGAACCCUTT against Pcdh1 -0.298
GCAUUUCAAUCGCACGUUUTT against Gal3st2 -0.893
GGGAGUUAUUUAAGAUUCUTT against Has1 0.0567
CGAUCGAUAAAUGUAAUGATT against Heatr5a -0.0662
CCCUAGCGGAAAUUGUCAATT against Nono 0.328
CCCAGCAACUACUGGAAACTT against Tas2r139 -0.293
CGUGCUACAGAUGCGUCAUTT against Exoc8 0.783
GCGAGUUUUUGGAUGGUAGTT against Slc4a3 0.243
GCAUGUUCGUGGAAGUACUTT against Got1l1 0.0202
GGACUUGAAACUUCUGGAUTT against Nudt16 0.453
GCUUUCUUUUGCACUUGAATT against Ctc1 -1.1
ACUUCACCAUGGUACCCGGTT against Tspo 1.06

z-score, active:
GCAACGGAGGGUCAUUUCATT against Wipf2 2.54
GGAUAUGGGAAUGAAAGCATT against Nyap2 -2.21
GGCCCUCUGAGAUUAAUGUTT against Nfkbid 2.58
GGUCAUACAUGUGAAGACATT against Tsr2 2.01
GGCUUGAAGAUGUCUAUGATT against Aptx -2.19
GGUGUCUUUACGUCUCCCATT against Neto1 -2.56
GGUCAUCGUGUGCAACCUCTT against Zcchc3 -3.24
GGUUGAUGGGUAAUAAACUTT against Nfatc4 -2.16
GGAAAUGGUCCCUCUGUGUTT against Tspoap1 -2.99
GGCAUAGAAGAGAUGACAGTT against Fabp7 -2.18
CCAGAACGCGGAGCAAAUUTT against Sec63 2.13
GGACCUUGGCCUUACACAATT against Astn2 2.29
GAUGGUGUCUAGUGAGAGCTT against Oxct2b -2.01
GGUGCAAAUGUUCUCAUCUTT against Mfsd4b1 2.11
GACCUUCCAGGUCAAGUUGTT against Plcg1 2.56
GUCUACCAGAUCCUUCCCUTT against H2-Q8 -2.25
CAUCUUUCAUCAAAUAACUTT against Krtap31-2 2.49
